The record followed here is the supplement of paper PMC11417369.

± gives the standard deviation of the averaged measurements. Over roughly 25,000 sequences, “ln(normalized median fluorescence intensity)” has its median near 7.9; the highest 2% begin near 11. The sample holds the highest values, similar sequences and a random draw of the others, so the mix is not that of the screen.

In the assay the test system is PfAP2-I AP2 domain 3 (GST-tagged). The assay can be described thus: gcPBM binding intensity (ln(normalized median fluorescence intensity)); higher = stronger DNA binding. The gist of the method: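 Probes on an Agilent 4 × 180k array were primer-extended, double-stranded and 36 bp long, taken from intergenic genomic regions, with negative controls added. GST-tagged P. falciparum DNA-binding domains from E. coli, about 25 μg on average, were applied to the array for 1 h in 1× PBS containing 1% milk, 0.2 mg/ml BSA, 0.5% salmon testes DNA and 0.03% Triton X-100. Binding intensity, obtained after Alexa488 anti-GST antibody detection and a 488 nm scan, is the highest Masliner-normalised natural-log median intensity across replicate spots of either probe orientation.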
As to “TCATATATATTATACACACACATATATAAATATATA [CACACA_site967]”, the “gcPBM binding intensity (ln)” value came out at 7.87 ± 0.54.

On to “ACATATTATTCAAGTGCACACTTTATATTTATGATT [CACACA_site3295]”, for which the “gcPBM binding intensity (ln)” value was 9.715 ± 0.035. The same measure for “CAGCTCTTAAAAATTACACACATATACACATATATA [CACACA_site9073]”: 7.5 ± 0.54.

Consider “AATATATATTTATATTGTACATATATATATATTTCT [XGTACX_site2603]”, for which the “gcPBM binding intensity (ln)” value amounted to 7.55 ± 0.34. The same measure for “TATTAATTATATTTATGTACATAATCATATTATTAT [XGTACX_site7938]”: 7.66 ± 0.39. On to “CCCGTAAATACAAAAAGTACAAAAGTTCATCTTATA [XGTACX_site1154]”, for which the “gcPBM binding intensity (ln)” value amounted to 7.93 ± 0.99. The result for “GTAATTTTTTTCTATACACACATATCTATAATATAT [CACACA_site7284]” reads 8.09 ± 0.6; that for “TGAATATTTCTATATACACACATATAAATATAAATA [CACACA_site7593]”, 7.55 ± 0.31. Regarding “AAAAAAAAAAAAAAAGTGCACTGAAAATATATTGAA [GTGCAC_site9395]”, the “gcPBM binding intensity (ln)” value was 11 ± 0.2.

Regarding “AATGTCATCATATTCATATATATTTATTTCTTTTTG [GTGCAC_negctrl_site500]”, the “gcPBM binding intensity (ln)” value came to 7.68 ± 0.57. Take “ACTATATATATAAGTGCATGTTCATTATACCTAAAG [TGCATGCA_site696]”: the “gcPBM binding intensity (ln)” value turned out to be 8.93 ± 0.57.

As for “ATCCTGAACAGAATATGTATAAACAGAAGGAAACAA [CACACA_negctrl_site1805]”, the “gcPBM binding intensity (ln)” value is 7.92 ± 0.54.

As for “TATAATATAATATATGCACACAAATATGTATATATG [CACACA_site8664]”, the “gcPBM binding intensity (ln)” value is 8.86 ± 0.085.

Consider TTTTCTTGGTTCAGTGTGCACTTATATATATATATA, for which the “gcPBM binding intensity (ln)” value is 10.3 ± 0.2. The result for ATATTTTATATAATAGTGCAAATAATATTAAATAAT reads 10.8 ± 0.37. For “TTATTTTTGTTTTGAAGTACAAAAAAATATATTCTT [XGTACX_site6416]”, the “gcPBM binding intensity (ln)” value amounted to 7.63 ± 0.34.

Regarding “AGTATACATTCATTTTGTACTCAATGATTTGATAAC [XGTACX_site6787]”, the “gcPBM binding intensity (ln)” value stood at 7.63 ± 0.42. The result for “TTAAAATCTTGAAAAGTGCATTATCATTTTGTAACG [GTGCAC_site9447]” reads 11.4 ± 0.73.

For “TTTTTTTTTTTTTTTACACACTGCATACAAGAAAAA [CACACA_site5642]”, the “gcPBM binding intensity (ln)” value turned out to be 8.54 ± 0.66.

Take “ATATATAACGGGCACACACACATTTACGTATGAATA [CACACA_site1833]”: the “gcPBM binding intensity (ln)” value turned out to be 8.31 ± 0.49. “ATATATATATATAAAGTGCAAAAATGAAAGTAAGAC [GTGCAC_site9850]”: the “gcPBM binding intensity (ln)” value is 10.4 ± 0.21.

Regarding GTTATTGAAAAAATAGTGCAATATAACAAAGTAAAA, the “gcPBM binding intensity (ln)” value turned out to be 11.4 ± 0.52.

Turning to “TAGAAACTATGTAATGCACACCAAAATAAAATTATT [CACACA_site8578]”, the “gcPBM binding intensity (ln)” value is 10.4 ± 0.33. Take “TTTATTTGGACATATACACACTTAAATATGTTTATT [CACACA_site6021]”: the “gcPBM binding intensity (ln)” value came out at 7.59 ± 0.47. As to “ATTTTACATATTTGCACACATATATTTAAATACATA [CACACA_site4627]”, the “gcPBM binding intensity (ln)” value was determined as 9.85 ± 0.28. The result for “TTTCATATTTTGTCCTGTTTTTTTTTTTTTTTTCTT [CACACA_negctrl_site993]” reads 7.53 ± 0.59; that for “CTCTATAAATGCTGCACACACATTTAATTATTTAAG [CACACA_site2582]”, 9.045 ± 0.064; that for TATATATATATATGTATGCACTTTAATTTTATAAGG, 9.85 ± 0.26.

On to “AACCTTACACAAGGGGTGCAATATTATTTCGATAAA [GTGCAC_site9600]”, for which the “gcPBM binding intensity (ln)” value was 11.5 ± 0.66. The result for TTAAAAAATAACAAGGTGCAAATAGGTTTATAAAAT reads 10.84 ± 0.064. The result for TAGATTATTATACTAGTGCAAATTATTTAAGAAAAA reads 10 ± 0.34; that for “TTTATATTAATTGATGTGCACTGAAATATTTGTCCA [GTGCAC_site9655]”, 10.3 ± 0.28. GTATAAAAGTAACTAGTGCATTACATATGAATAAAA: the “gcPBM binding intensity (ln)” value was 11.4 ± 0.6. On to “AAAAAAAAAAGAAACACACACATATAGATTTATAAC [CACACA_site6927]”, for which the “gcPBM binding intensity (ln)” value turned out to be 7.69 ± 0.69. Turning to “ATATTCCTACATACAACACACGACGTTCTCATAAGA [CACACA_site231]”, the “gcPBM binding intensity (ln)” value was 8.06 ± 0.66.

Take “TTTATACAAACAACTTTATATTAATGTTTAACGGAG [GTGCAC_negctrl_site396]”: the “gcPBM binding intensity (ln)” value is 7.6 ± 0.42. Regarding “AAAAATATAATATATGCACACATACATACATATATA [CACACA_site7915]”, the “gcPBM binding intensity (ln)” value worked out at 9.06 ± 0.057. Regarding “ATTTTATTTTCATATGAACACACATATATATATTAT [CACACA_site8741]”, the “gcPBM binding intensity (ln)” value turned out to be 8.35 ± 0.45. “AAATTACCCATCCATACACACATATTTTTTTTAATT [CACACA_site2189]”: the “gcPBM binding intensity (ln)” value came out at 7.96 ± 0.64. ATATGAAACATGAAGGTGCATAATGTGTATATTTAT: the “gcPBM binding intensity (ln)” value came out at 11.3 ± 0.69.

With “TTATATGCATAAAAACGTACAAAAATGTATTCATGT [XGTACX_site2215]”, the “gcPBM binding intensity (ln)” value came out at 8.06 ± 0.52. Consider ATATATATAACAAAAGTGCATTAAGGGGATGCTATA, for which the “gcPBM binding intensity (ln)” value is 11.5 ± 0.26. The same measure for “AACCAATTATATTTACGTACGTACGGTTTTTTATAT [XGTACX_site1291]”: 7.94 ± 0.48; for “ATGAGTGCACAAATATATATATATATATATATATAT [CACACA_negctrl_site404]”: 11 ± 0.56. The same measure for GTTTATATGTTCATAGTGCATATATGTTGATTTATT: 10.2 ± 0.33. “GGGAAACGATTTAATACACACACGTATTATATATAT [CACACA_site1160]”: the “gcPBM binding intensity (ln)” value worked out at 8.48 ± 0.59.
